For 58 molecules, inhibition results are on record in PubChem BioAssay AID372 (MTDP, 2006).

Among all 100,000 compounds or so, about 770 (0.77%) were called active. Shown is part of a subset that was picked to be rich in actives. A number with no mark means an inactive call. Rule as the data show it: active = inhibition above about 50%; inactive = the rest.

What is called inhibition is the share of the control response that was lost under treatment.

The target in this assay is Gag-Pol polyprotein (Human immunodeficiency virus type 1 group M subtype B (isolate HXB2)) (UniProt P04585). Briefly: RNase H inhibition, HIV 1 Gag Pol polyprotein, FRET biochemical assay, screening (AID 372). Particulars: HIV-1 RT RNase H, FRET RNA/DNA substrate fluorescence; at 10 µM; active compounds read high.
For the molecule `CCOC(=O)c1c(NC(=S)Nc2ccccc2)sc2c1CCCCC2`, the inhibition was 28%.
On to `Cc1ccc(C2=C/C(=C\c3cc([N+](=O)[O-])ccc3Cl)C(=O)O2)cc1`, for which the inhibition is 43%.
As for `CCc1nnc(NC(=O)c2cnccn2)s1`, the inhibition is 9%.
In the case of `CCc1ccc(/C=C2\SC(=O)NC2=O)cc1` it was 4%.
With `CCOC(=O)c1ccc(NC(=O)Cc2ccccc2OC)cc1` the figure was 8%; with `N#Cc1c(N2CCCCC2)ncc2cc3ccccc3nc12`, 0%.
Turning to `COc1ccc(C(=O)c2ccc(Cl)cc2Cl)cc1`, the inhibition is 15%.
In the case of `Cc1ccc2oc(-c3cccc(NC(=O)/C=C/c4ccco4)c3)nc2c1` it was 6%; in that of `COC(=O)c1ccc(/C=C2\N=C(c3ccc(F)cc3)OC2=O)cc1`, 0%.
With `OCCNc1nc(-c2ccccc2Cl)nc2ccccc12` the figure was 0%; with `O=C(c1ccc([N+](=O)[O-])cc1[N+](=O)[O-])N1CCN(C(c2ccccc2)c2ccccc2)CC1`, 2%; with `COc1ccc2c(c1)-c1c(ssc1=S)C(C)(C)N2C(=O)/C=C/c1ccc(OC)c(OC)c1`, 27%.
As to `COc1cc(C=C2C(=O)N(c3ccc(C)cc3)C(=S)N(c3ccc(C)cc3)C2=O)ccc1O`, the inhibition was 0%.
In the case of `COc1ccc(OC)c(C(=S)N2CCOCC2)c1` it was 11%; in that of `CCc1nc(NC(=O)NS(=O)(=O)c2ccccc2C(=O)OC)nc(OC)n1`, 6%; in that of `Ic1ccc(Nc2nc3ccccc3nc2Nc2ccc(I)cc2)cc1`, 34%.
In the case of `O=C(/C=C/c1ccc(Cl)cc1)NC(=S)Nc1ccc(NC(=O)c2cccs2)cc1`, the inhibition was 24%.
In the case of `CCOC(=O)C1=C(c2ccccc2)OC(N)=C(C#N)C1c1cccs1` (stereo not drawn) it was 15%; in that of `COc1ccc(/C=C2/SC(=S)N(C)C2=O)cc1O`, 43%.
With `O=C(COc1ccccc1Cl)NNC(=O)c1cc2ccccc2cc1O`, the inhibition is 6%.
Turning to `O=C(N/N=C/c1cccc(O)c1O)c1ccc(O)cc1`, the inhibition was 32%.
In the case of `O=C1C=CC(=O)N1c1ccc(-c2nc3ccc(N4C(=O)C=CC4=O)cc3[nH]2)cc1` it was 14%.
With `Cc1cc(C=C2C(=O)NC(=S)NC2=O)c(C)n1-c1cccc(Cl)c1` the figure was 28%; with `CCc1ccc(N2C(=O)/C(=C/c3ccc(-c4ccc(F)cc4)o3)C(=O)NC2=S)cc1`, 26%.
As for `COc1ccccc1CC(=O)Nc1ccc(C)c(Cl)c1`, the inhibition is 5%.
With `Cc1c(C(=O)O)cccc1-n1c(C)ccc1C`, the inhibition is 58% (active).
On to `CCOC(=O)C1=C(C)N=c2s/c(=C\c3ccc(-c4cc(C)c(C)c([N+](=O)[O-])c4)o3)c(=O)n2C1c1ccc2c(c1)OCO2` (stereo not drawn), for which the inhibition was 50% (active).
As for `COc1ccc(OC)c(NC(=O)COc2ccc(Cl)c(C)c2)c1`, the inhibition was 15%.
Consider `COc1ccc(CN2CCN(C(=O)c3cccs3)CC2)c(OC)c1`, for which the inhibition was 5%.
For `CCc1ccc(N2C(=O)/C(=C/c3ccc(I)o3)C(=O)NC2=S)cc1`, the inhibition was 97% (active).
With `C=CCc1cccc(/C=N/c2nc3ccccc3n2CCC)c1O` the figure was 17%; with `CCN(CC)c1ccc(C(=O)Nc2cc(Cl)cc(Cl)c2)cc1`, 20%.
Turning to `O=c1/c(=C/c2ccc(-c3ccccc3Cl)o2)sc2nc3ccccc3n12`, the inhibition was 3%.
With `Cc1cc(Oc2cc(NC(=O)c3cc(-c4ccccc4)nc4ccccc34)cc([N+](=O)[O-])c2)ccc1Cl` the figure was 0%; with `O=C1NC(=O)C(=Cc2cn(-c3ccccc3)nc2-c2ccc(Cl)cc2)C(=O)N1`, 41%.
Turning to `COc1ccc(C(=O)NC(=S)Nc2ccc(NC(=O)c3cc4ccccc4o3)c(OC)c2)cc1`, the inhibition is 7%.
In the case of `O=C(COc1ccc(Br)cc1Cl)Nc1ccccc1F` it was 51% (active); in that of `O=C(NCc1ccccn1)C(=O)Nc1ccc(Oc2ccccc2)cc1`, 54% (active).
Regarding `CC(=O)Oc1cc(C)cc2oc(=O)c(Cc3ccccc3)c(C)c12`, the inhibition was 23%.
`C=CCN1C(=O)C(O)=C(C(C)=O)C1c1ccc(Br)cc1` (stereo not drawn): the inhibition was 8%.
With `COc1ccc(Cc2nc3ccccc3c(=O)n2/N=C/c2cccs2)cc1OC` the figure was 23%.
In the case of `Cc1ccc(/C=C2/SC(=S)N(CCC(=O)Nc3ccc(Br)cc3)C2=O)cc1`, the inhibition was 0%.
In the case of `CN(C)c1ccc(/C=C(\C#N)c2nc(-c3ccc4c(c3)OCO4)cs2)cc1` it was 16%.
In the case of `Cc1ccc(NC(=O)/C=C/c2ccc(Cl)cc2)cc1` it was 8%; in that of `COc1ccc(NC(=O)c2c(NC(=O)c3ccco3)sc(-c3ccccc3)c2C)cc1`, 12%.
With `Cc1cc(Cl)ccc1OC(=O)c1ccc(Cl)cc1` the figure was 51% (active); with `COc1ccc(S(=O)(=O)Nc2cccc(C(F)(F)F)c2)cc1`, 0%; with `Cc1cc(NC(=O)c2ccc(I)cc2)ccc1NC(=O)c1ccccc1`, 50% (active).
For `Cc1ccc(-c2nc3cc(NC(=O)/C=C/c4ccco4)ccc3o2)cc1`, the inhibition was 12%.
With `Cc1ccc(S(=O)(=O)Nc2ccccn2)cc1C` the figure was 0%; with `COc1ccc(/C=C2\SC(=S)N(C3CCCCC3)C2=O)cc1O`, 5%.
On to `Cc1ccc2nc(-c3ccc(NC(=O)Cc4ccc(Cl)cc4)cc3)sc2c1`, for which the inhibition was 24%.
For `NC1=NC(=O)/C(=C/c2ccc(OC(=O)c3cccc([N+](=O)[O-])c3)cc2)S1`, the inhibition is 51% (active).
With `COc1ccc(/C=C\C(=O)Nc2ccc3oc(-c4cccnc4)nc3c2)cc1` the figure was 7%; with `COc1ccc(-c2csc(/C(C#N)=C/c3ccc(O)c(O)c3)n2)cc1OC`, 84% (active).
As to `Cc1ccc([N+](=O)[O-])cc1-c1ccc(/C=C(\C#N)C(=O)NCc2ccco2)o1`, the inhibition is 1%.
With `COc1ccc(/C=C/C(=O)Nc2c(C(C)C)cccc2C(C)C)cc1Br`, the inhibition is 7%.
In the case of `Cc1ccc(N=C2NC(=O)/C(=C/c3ccc(-c4ccc(Cl)c([N+](=O)[O-])c4)o3)S2)cc1Cl` it was 31%.
